# Results reported in the supplement of paper PMC10037445.
# Over roughly 2,900 compounds, “NF-kB SEAP reporter activity, fold change vs agonist alone” has its median near 0.99; the highest 2% begin near 2.6. The list comes from a sample in which the highest values are over-represented; it also holds similar structures and randomly drawn compounds.
# Key:
# RAW-Dual [1] = experiment: NF-kB SEAP reporter activity, fold change vs agonist alone; cytotoxicity flag (confluency mask): cytotoxic (confluency <70% of control); higher = enhanced NF-kB activity
# Method in brief: (§1)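 Reporter activity is given as fold change relative to agonist-alone wells. To measure it, 50 nL of library stock was pin-tooled onto RAW-Dual macrophages (50,000 cells/well, DMEM, 384-well plates), a PRR agonist followed 1 h later, and cells stayed at 37 °C, 5% CO2. Twenty hours on, supernatant was assayed for IRF (QuantiLuc luminescence) and NF-κB (QuantiBlue, 620 nm absorbance), and wells under 70% of agonist-control IncuCyte confluency in both mask sets were marked cytotoxic.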
# RAW-Dual [2] = experiment: NF-kB SEAP reporter activity, fold change vs agonist alone; cytotoxicity flag (confluency mask): not cytotoxic; higher = enhanced NF-kB activity
# Method in brief: as §1
# RAW-Dual [3] = experiment: NF-kB SEAP reporter activity, fold change vs agonist alone; higher = enhanced NF-kB activity
# Method in brief: as §1
# [4] = agonist: ODN 1826 (TLR9) 0.5 ug/mL
# [5] = agonist: Pam2CSK4 (TLR2/6) 0.1 ug/mL
# [6] = agonist: Pam3CSK4 (TLR2/1) 0.1 ug/mL
# [7] = library stock concentration (final ~1000-fold dilution): 10 mM, cytotoxicity flag (confluency mask): cytotoxic (confluency <70% of control), agonist: Imiquimod (TLR7) […]
# [8] = library stock concentration (final ~1000-fold dilution): 10 mM, cytotoxicity flag (confluency mask): cytotoxic (confluency <70% of control), agonist: MPLA (TLR4) […]
# [9] = library stock concentration (final ~1000-fold dilution): 10 mM, cytotoxicity flag (confluency mask): not cytotoxic, agonist: Imiquimod (TLR7) […]
# [10] = library stock concentration (final ~1000-fold dilution): 10 mM, cytotoxicity flag (confluency mask): not cytotoxic, agonist: MPLA (TLR4) […]
smiles,measurement,setting,value
COc1cc2ncnc(Nc3cccc(Cl)c3)c2cc1OC (library stock concentration (final ~1000-fold dilution): 10 mM),NF-kB SEAP reporter activity,RAW-Dual [1]; agonist: LPS (TLR4) 0.1 ug/mL,1.59
same,NF-kB SEAP reporter activity,RAW-Dual [1]; [4],0.692
same,NF-kB SEAP reporter activity,RAW-Dual [1]; [5],0.764
same,NF-kB SEAP reporter activity,RAW-Dual [1]; [6],1.02
C#Cc1cccc(Nc2ncnc3cc(OCCOC)c(OCCOC)cc23)c1 (library stock concentration (final ~1000-fold dilution): 10 mM),NF-kB SEAP reporter activity,RAW-Dual [2]; agonist: LPS (TLR4) 0.1 ug/mL,4.68
same,NF-kB SEAP reporter activity,RAW-Dual [2]; [4],1.33
same,NF-kB SEAP reporter activity,RAW-Dual [2]; [5],0.887
same,NF-kB SEAP reporter activity,RAW-Dual [2]; [6],0.935
COc1cc2ncnc(Nc3ccc(F)c(Cl)c3)c2cc1NC(=O)/C=C/CN1CCCCC1,NF-kB SEAP reporter activity,RAW-Dual [3]; [7],2.28
same,NF-kB SEAP reporter activity,RAW-Dual [3]; [8],1.52
C#Cc1cccc(Nc2ncnc3cc(OCCOC)c(OCCOC)cc23)c1.Cl (library stock concentration (final ~1000-fold dilution): 2 mM),NF-kB SEAP reporter activity,RAW-Dual [2]; agonist: LPS (TLR4) 0.1 ug/mL,2.26
same,NF-kB SEAP reporter activity,RAW-Dual [2]; [4],0.972
same,NF-kB SEAP reporter activity,RAW-Dual [2]; [5],0.853
same,NF-kB SEAP reporter activity,RAW-Dual [2]; [6],1.1
C#Cc1cccc(Nc2ncnc3cc(OCCOC)c(OCCOC)cc23)c1.Cl,NF-kB SEAP reporter activity,"RAW-Dual [3]; library stock concentration (final ~1000-fold dilution): 2 mM, cytotoxicity flag (confluency mask): not cytotoxic, agonist: Imiquimod (TLR7) […]",0.949
same,NF-kB SEAP reporter activity,"RAW-Dual [3]; library stock concentration (final ~1000-fold dilution): 2 mM, cytotoxicity flag (confluency mask): not cytotoxic, agonist: MPLA (TLR4) […]",1.39
C#Cc1cccc(Nc2ncnc3cc(OCCOC)c(OCCO)cc23)c1.Cl (library stock concentration (final ~1000-fold dilution): 10 mM),NF-kB SEAP reporter activity,RAW-Dual [2]; agonist: LPS (TLR4) 0.1 ug/mL,4.71
same,NF-kB SEAP reporter activity,RAW-Dual [2]; [4],1.41
same,NF-kB SEAP reporter activity,RAW-Dual [2]; [5],1.02
same,NF-kB SEAP reporter activity,RAW-Dual [2]; [6],1.87
COc1cc2ncnc(Nc3cccc(Cl)c3)c2cc1OC,NF-kB SEAP reporter activity,RAW-Dual [3]; [7],1.58
same,NF-kB SEAP reporter activity,RAW-Dual [3]; [8],1.42
COc1cc2ncnc(Nc3ccc(O)cc3)c2cc1OC (library stock concentration (final ~1000-fold dilution): 10 mM),NF-kB SEAP reporter activity,RAW-Dual [2]; agonist: LPS (TLR4) 0.1 ug/mL,0.948
same,NF-kB SEAP reporter activity,RAW-Dual [2]; [4],0.826
same,NF-kB SEAP reporter activity,RAW-Dual [2]; [5],0.971
same,NF-kB SEAP reporter activity,RAW-Dual [2]; [6],0.867
COc1cc2ncnc(Nc3cccc(Cl)c3F)c2cc1OC(=O)N1CCN(C)CC1C (stereo not drawn),NF-kB SEAP reporter activity,RAW-Dual [3]; [9],0.868
same,NF-kB SEAP reporter activity,RAW-Dual [3]; [10],1.05
COc1cc2ncnc(Nc3ccc(O)c(Br)c3)c2cc1OC,NF-kB SEAP reporter activity,RAW-Dual [3]; [9],1.45
same,NF-kB SEAP reporter activity,RAW-Dual [3]; [10],1.78
C#Cc1cccc(Nc2ncnc3cc(OC)c(OCCCCCCC(=O)NO)cc23)c1 (library stock concentration (final ~1000-fold dilution): 10 mM),NF-kB SEAP reporter activity,RAW-Dual [1]; agonist: LPS (TLR4) 0.1 ug/mL,7.09
same,NF-kB SEAP reporter activity,RAW-Dual [1]; [4],1.67
same,NF-kB SEAP reporter activity,RAW-Dual [1]; [5],0.682
same,NF-kB SEAP reporter activity,RAW-Dual [1]; [6],1.41
COc1cc2ncnc(Nc3ccc(O)cc3)c2cc1OC,NF-kB SEAP reporter activity,RAW-Dual [3]; [9],1.05
same,NF-kB SEAP reporter activity,RAW-Dual [3]; [10],1.16
C#Cc1cccc(Nc2ncnc3cc4c(cc23)OCCOCCOCCO4)c1,NF-kB SEAP reporter activity,RAW-Dual [3]; [9],1.06
same,NF-kB SEAP reporter activity,RAW-Dual [3]; [10],1.53
COc1cc2ncnc(Nc3cccc(Cl)c3F)c2cc1OC(=O)N1CCN(C)CC1C (stereo not drawn) (library stock concentration (final ~1000-fold dilution): 10 mM),NF-kB SEAP reporter activity,RAW-Dual [2]; agonist: LPS (TLR4) 0.1 ug/mL,1.19
same,NF-kB SEAP reporter activity,RAW-Dual [2]; [4],0.84
same,NF-kB SEAP reporter activity,RAW-Dual [2]; [5],1.19
same,NF-kB SEAP reporter activity,RAW-Dual [2]; [6],1.1
NS(=O)(=O)OC[C@H]1C[C@@H](Nc2ccnc3cc(-c4cccc(SC(F)(F)F)c4)nn23)[C@H](O)[C@@H]1O,NF-kB SEAP reporter activity,RAW-Dual [3]; [7],0.145
same,NF-kB SEAP reporter activity,RAW-Dual [3]; [8],0.255
NS(=O)(=O)OC[C@H]1C[C@@H](Nc2ccnc3cc(-c4cccc(SC(F)(F)F)c4)nn23)[C@H](O)[C@@H]1O (library stock concentration (final ~1000-fold dilution): 10 mM),NF-kB SEAP reporter activity,RAW-Dual [1]; agonist: LPS (TLR4) 0.1 ug/mL,0.308
same,NF-kB SEAP reporter activity,RAW-Dual [1]; [4],0.19
same,NF-kB SEAP reporter activity,RAW-Dual [1]; [5],0.0814
same,NF-kB SEAP reporter activity,RAW-Dual [1]; [6],0.152
CCNC(=O)[C@]12CCC(C)(C)C[C@H]1[C@H]1C(=O)C=C3[C@@]4(C)C=C(C#N)C(=O)C(C)(C)[C@@H]4CC[C@@]3(C)[C@]1(C)CC2 (library stock concentration (final ~1000-fold dilution): 10 mM),NF-kB SEAP reporter activity,RAW-Dual [2]; agonist: LPS (TLR4) 0.1 ug/mL,0.324
same,NF-kB SEAP reporter activity,RAW-Dual [2]; [4],0.193
same,NF-kB SEAP reporter activity,RAW-Dual [2]; [5],0.0804
same,NF-kB SEAP reporter activity,RAW-Dual [2]; [6],0.173
CCNC(=O)[C@]12CCC(C)(C)C[C@H]1[C@H]1C(=O)C=C3[C@@]4(C)C=C(C#N)C(=O)C(C)(C)[C@@H]4CC[C@@]3(C)[C@]1(C)CC2,NF-kB SEAP reporter activity,RAW-Dual [3]; [9],0.15
same,NF-kB SEAP reporter activity,RAW-Dual [3]; [10],0.256
CC(O)C(=O)O.CN1CCN(c2ccc3nc(-c4c(N)c5c(F)cccc5[nH]c4=O)[nH]c3c2)CC1,NF-kB SEAP reporter activity,RAW-Dual [3]; [7],0.335
same,NF-kB SEAP reporter activity,RAW-Dual [3]; [8],0.591
CC(O)C(=O)O.CN1CCN(c2ccc3nc(-c4c(N)c5c(F)cccc5[nH]c4=O)[nH]c3c2)CC1 (library stock concentration (final ~1000-fold dilution): 10 mM),NF-kB SEAP reporter activity,RAW-Dual [1]; agonist: LPS (TLR4) 0.1 ug/mL,0.341
same,NF-kB SEAP reporter activity,RAW-Dual [1]; [4],0.18
same,NF-kB SEAP reporter activity,RAW-Dual [1]; [5],0.15
same,NF-kB SEAP reporter activity,RAW-Dual [1]; [6],0.219
C=C(CC(=O)OCCCCCCCC)C(=O)O,NF-kB SEAP reporter activity,RAW-Dual [3]; [9],0.711
same,NF-kB SEAP reporter activity,RAW-Dual [3]; [10],0.955
C=C(CC(=O)OCCCCCCCC)C(=O)O (library stock concentration (final ~1000-fold dilution): 10 mM),NF-kB SEAP reporter activity,RAW-Dual [2]; agonist: LPS (TLR4) 0.1 ug/mL,0.76
same,NF-kB SEAP reporter activity,RAW-Dual [2]; [4],0.641
same,NF-kB SEAP reporter activity,RAW-Dual [2]; [5],0.455
same,NF-kB SEAP reporter activity,RAW-Dual [2]; [6],0.645
NCC(O)(c1ccc(Cl)cc1)c1ccc(-c2cn[nH]c2)cc1 (stereo not drawn) (library stock concentration (final ~1000-fold dilution): 10 mM),NF-kB SEAP reporter activity,RAW-Dual [2]; agonist: LPS (TLR4) 0.1 ug/mL,0.342
same,NF-kB SEAP reporter activity,RAW-Dual [2]; [4],0.435
same,NF-kB SEAP reporter activity,RAW-Dual [2]; [5],0.236
same,NF-kB SEAP reporter activity,RAW-Dual [2]; [6],0.327
NCC(O)(c1ccc(Cl)cc1)c1ccc(-c2cn[nH]c2)cc1 (stereo not drawn),NF-kB SEAP reporter activity,RAW-Dual [3]; [9],0.966
same,NF-kB SEAP reporter activity,RAW-Dual [3]; [10],0.527
CN1C(=N)NC(C)(c2cc(NC(=O)c3ccc(F)cn3)ccc2F)CS1(=O)=O.O=C(O)C(F)(F)F (stereo not drawn) (library stock concentration (final ~1000-fold dilution): 10 mM),NF-kB SEAP reporter activity,RAW-Dual [2]; agonist: LPS (TLR4) 0.1 ug/mL,0.826
same,NF-kB SEAP reporter activity,RAW-Dual [2]; [4],0.731
same,NF-kB SEAP reporter activity,RAW-Dual [2]; [5],0.823
same,NF-kB SEAP reporter activity,RAW-Dual [2]; [6],0.856
CN1C(=N)NC(C)(c2cc(NC(=O)c3ccc(F)cn3)ccc2F)CS1(=O)=O.O=C(O)C(F)(F)F (stereo not drawn),NF-kB SEAP reporter activity,RAW-Dual [3]; [9],0.873
same,NF-kB SEAP reporter activity,RAW-Dual [3]; [10],0.781
